This is an account of results in PubChem BioAssay AID1345082 (National Center for Advancing Translational Sciences (NCATS), 2018).

Hit rate of the full screen: of about 94,000 compounds, about 4,000 (4.3%) were called active. Roughly 29% stayed inconclusive and do not appear here. The call rests on the fitted dose curve; in most records, active means well fitted inhibition curve with a large enough effect; inconclusive means small, poorly fitted or top-dose-only effect; inactive means no such curve, though single readings can be large or run the other way. Shown is part of a subset that was picked to be rich in actives. Entries that show only a call come without a potency.
Potency means the concentration at half of the fitted maximal effect.

This assay in a line: Cytotoxic Profiling in NIH 3T3 Cell Line of Diverse Libraries Using Quantitative High-Throughput Screening. Further: nearly all actives have a fitted effect of over 55% in size. The following applies: NIH 3T3 viability, CellTiter-Glo ATP luminescence, 48-72 h; series mostly up to 96.7 µM. The method in brief: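 Cytotoxicity is measured as loss of cellular ATP: NIH 3T3 cells (400/well) are exposed to compound for 48 or 72 hr at 37 °C, then CellTiter-Glo luminescence is imaged after 10 min at room temperature.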
Background: In ATP-based viability assays light output follows the ATP content of the culture.
For the compound `CC(=O)NCCc1ncc(C)n1C1CCCCC1`, the Potency entry is “inactive”.

As for `COc1cc(F)ccc1-c1ccc(COc2ccc3c(cnn3CCC(=O)O)c2)cc1`, the Potency result was “inactive”. `Cc1ccc(-c2ccccc2CN2CCN([S+](=O)([O-])c3cccc(C(F)(F)F)c3)CC2)cc1Cl`: the Potency result was “inactive”. For `CCOc1ccccc1NC(=O)Cn1c(N2CCOCC2)nc(CC)cc1=O`, the Potency result was “inactive”. With `O=C(c1cc2ccccc2o1)N1CCC2(CNS(=O)(=O)c3cnccc3O2)C1` (stereo unspecified), the Potency entry is “inactive”. On to `O=C1CCCCC(CNC(=O)c2cc(F)ccc2F)N1` (stereo unspecified), for which the Potency result was “inactive”.

With `Cc1noc(C)c1[S+](=O)([O-])N1CCn2c(nnc2-c2ccccc2)C1`, the Potency result is “inactive”. As for `Cc1cccc(OCCc2noc(C3CCCN3C(=O)c3ccnn3C)n2)c1` (stereo unspecified), the entry is “inactive”; as for `CC(C)N1CC2(C1)C(=O)N(CCCN1CCCC1=O)C(=O)[C@@H]1C[C@@H](O)CN12`, “inactive”. As for `COCC1CN(C)CC12CCN(C(=O)C1CCOCC1)CC2` (stereo unspecified), the Potency entry is “inactive”. As to `O=C([C@H]1C[C@@H](F)CN1S(=O)(=O)c1ccc(F)c(Cl)c1)N1CCOCC1`, the Potency entry is “inactive”. Take `CN1C(=O)c2cccn2CC1C(=O)NC1CCN(Cc2ccccc2)CC1` (stereo unspecified): the Potency entry is “inactive”. As to `CCc1nc2nccc(-c3ccco3)n2n1`, the Potency entry is “inactive”. Turning to `O=C(NC1CCCCC1)C1CCCN(c2nccc(Nc3ccccc3F)n2)C1` (stereo unspecified), the Potency was 14.1 µM (active). Regarding `CN1C[C@@H](NC(=O)c2ccccc2)C[C@H]1c1nc(-c2ccccc2)no1`, the Potency entry was “inactive”. In the case of `O=C(Nc1cccnc1)c1ccc2c(c1)OCCN(Cc1ncccn1)C2`, the Potency entry is “inactive”.

With `CN1CCC(N2CCC[C@H]2c2nc(-c3ccc(OC4CCCCC4)nc3)no2)CC1`, the Potency was 28.2 µM (active). As to `COc1ccc(CCc2nc(NC(=O)Cn3nc4c(cc3=O)CCCCC4)n[nH]2)cc1`, the Potency result was “inactive”.

Turning to `CN(C)C(=O)c1nc(-c2ccc(Cl)cc2Cl)c2cnccn12`, the Potency result was “inactive”. For `Cn1c(=O)[nH]cc(CC(=O)N2CCCC(c3cccc(C(=O)O)c3)C2)c1=O` (stereo unspecified) the value was “inactive”; for `CCCN(CC1CCOC1)C(=O)Nc1ccccc1C(F)(F)F` (stereo unspecified), “inactive”; for `O=[S+]([O-])(c1cccs1)N1CCN(c2nccc(Nc3ccccc3F)n2)CC1`, 25.1 µM (active). In the case of `Cc1ccccc1S(=O)(=O)N1CCC2(CC1)CC(OCC1CC1)CCO2` (stereo unspecified), the Potency entry was “inactive”. For the compound `O=C(CCn1ccc(=O)[nH]c1=O)N1CCn2nc(Cc3ccccc3)cc2C1`, the Potency entry was “inactive”. Turning to `Cn1ncc2c(C(=O)NCC(F)(F)F)cc(-c3ccc(C(F)(F)F)cc3)nc21`, the Potency result is “inactive”.

With `O=C(NCC1CCOCC1)c1ccc2[nH]ccc2c1`, the Potency result was “inactive”.
